Screening data from PubChem.
This is one part of a sample in which hits are shown more often than they occur.
RORgamma inh = blocks mouse ROR gamma transcriptional activity; P51450; Drosophila S2 Gal4-RORgamma UAS-luciferase reporter, 20 h; Potency, µM (doses to about 53.6 µM), for the others: at the top dose activity change, negative = inhibition, most hits filed as inhibitors; 5.4% of 310,000 active; also: potency is read from the fitted curve at half-maximal effect; % is scaled to controls: 0 for no effect and ±100 for the full control effect; nearly all actives have a fitted effect of over 60% in size
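ROR gamma transcriptional activity was tracked as Gal4-UAS luciferase output in stably transfected Drosophila Schneider cells, with compound added 1 hr before 700 uM copper sulfate induction and a 20 hr ambient-temperature incubation.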
a7 integrin act = activates integrin-mediated alleviation for muscular dystrophy. 0.064% of 350,000 active. Potency, µM (series often up to 38.3 µM), for inactives: at the highest dose activation, usual class: activators. AID 624291. alpha7betagal myoblasts, beta-gal FDG fluorescence, 48 h;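 also: potency is read from the fitted curve at half-maximal effect; 100% = response of the positive control SU9516; nearly all actives have a fitted effect of over 60% in size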
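alpha7betagal+/- myoblasts (passage 13, 250/well) treated 48 h at 37C with compounds at 1:260 dilution of DMSO stock. Lysed, then beta-galactosidase activity read as FDG fluorescence (ex 480/em 540) after 30 min, with pre-read for autofluorescence.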
VP16 counter = inhibits Gal4-VP16 luciferase reporter, ROR gamma counter-screen | Potency, µM (highest dose often 53.6 µM), for inactives: at the top dose activity, negative = inhibition, usual class: inhibitors | 3.5% of 310,000 active | AID 2546 | Drosophila S2 Gal4-VP16 UAS-luciferase, luminescence, 20 h;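 also: Gal4-VP16 expression switched on by copper sulfate through the metallothionein promoter; potency is read from the fitted curve at half-maximal effect; % is scaled to controls: 0 for no effect and ±100 for the full control effect; nearly all actives have a fitted effect of over 50% in size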
Giardia kill = kills Giardia lamblia | activity change, % at 7.66 µM, hits read low | AID 540267 | 0.15% of 340,000 active | Giardia lamblia trophozoite viability; in the data active = activity change below about -80%; inconclusive = between about -30% and that limit;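 also: parasites exposed to compound for two days anaerobically before the ATP read; % is scaled to controls: 0 for no effect and ±100 for the full control effect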
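Giardia trophozoites, 100 cells per well, were exposed to compounds for 48 hrs at 37 deg C under anaerobic conditions; viability was then read as ATP content by bioluminescence after 15-30 min at room temperature.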
ERG Ets-DNA blk = blocks human ERG Ets domain binding to DNA. P11308. fluorescence polarization, His-ERG Ets domain / labelled DNA. Potency, µM (titrated, usually from 76.9 µM), inactives show at the highest dose FP activity, negative = inhibition, most hits filed as inhibitors. 0.028% of 370,000 active. AID 624246; active = well fitted inhibition curve with a large enough effect in the polarisation, with a control signal flat; inconclusive = small, poorly fitted or top-dose-only effect, or effect the other way, or a change in a side signal; inactive = no such curve, though single readings can be large or run the other way; the % refers to the polarisation;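 also: polarization taken with two DNA probes labelled with fluorescein and Texas red; potency is read from the fitted curve at half-maximal effect; % of control where 0% means no effect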
Target sequence (P11308 whole entry, looked up, the tested form may be a part): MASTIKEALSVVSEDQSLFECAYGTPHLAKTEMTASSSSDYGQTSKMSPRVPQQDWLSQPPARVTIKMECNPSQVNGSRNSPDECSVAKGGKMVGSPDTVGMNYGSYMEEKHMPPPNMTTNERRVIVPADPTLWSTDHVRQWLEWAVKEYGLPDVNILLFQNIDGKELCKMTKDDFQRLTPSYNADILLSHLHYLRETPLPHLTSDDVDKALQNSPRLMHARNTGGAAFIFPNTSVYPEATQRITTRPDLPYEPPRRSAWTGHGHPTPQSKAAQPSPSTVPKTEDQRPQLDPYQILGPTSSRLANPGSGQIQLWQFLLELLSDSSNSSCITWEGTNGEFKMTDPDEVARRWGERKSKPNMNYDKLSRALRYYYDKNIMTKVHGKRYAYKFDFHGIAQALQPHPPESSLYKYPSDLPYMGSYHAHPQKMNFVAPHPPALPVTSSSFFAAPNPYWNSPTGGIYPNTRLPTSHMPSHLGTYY
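His-tagged ERG Ets domain (1 uM in the protein solution; 300mM KCl, 50mM Tris-HCl, 1mM EDTA, 1mM DTT, pH 7.5) received compound, then a probe mix of 5 nM fluorescein-DNA and 100nM Texas-615-DNA. Fluorescence polarization was read for both dyes.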
The depositor's hits bear a star; u = inconclusive; x = not tested or not shown; ! = repeats disagree; [ ] = dose if it differs, or a comment. Unless noted, calls follow the shape of the dose curve; as a rule, active = well fitted curve in the direction sought with a large enough effect; inconclusive = small, poorly fitted or top-dose-only effect, or another doubt; inactive = no such curve, though single readings can be large; an effect the other way counts as inactive or inconclusive.

SMILES | RORgamma inh | a7 integrin act | VP16 counter | Giardia kill | ERG Ets-DNA blk
CCOc1ccc(-c2[nH]ncc2Oc2cccc(OC)c2)c(O)c1 | 11µM* | -16% | u | -1 | -5%
CCCn1c(SCC(=O)Nc2cc(S(=O)(=O)N(C)C)ccc2OC)n[nH]c1=O | 30% | -28% | -10% | -9 | 15%
Cc1ccccc1-n1c(=S)[nH]c2nc3c(cc2c1=O)COC(C)(C)C3 | 5µM* | 0% | 11µM* | -1 | -5%
O=C(NC1CCCCC1)c1cc([N+](=O)[O-])[nH]n1 | -19% | 3% | u | -26 | -3%
N#CCc1nc2n(n1)Cc1ccccc1-2 | 1% | 2% | -6% | 43 | x
Cn1c(-c2ccco2)n[nH]c1=S | u | -15% | -3% | -2 | 0%
CC1=CC(=O)C2=C(C)C[C@H](OC(=O)Cc3ccccc3)C3[C@H](OC(=O)[C@H]3C)C12 (some centres undefined) | 10% | x | 2% | x | x
S=C(NCc1ccco1)N1CCN(c2nc(-c3ccc(Cl)cc3)cs2)CC1 | 11µM* | u | u | 11 | 2%
COc1cc(/C=N/NC(=S)N/N=C/c2cc(OC)c(OC)c(OC)c2)cc(OC)c1OC | u | 18% | 4µM* | 13 | 7%
C[C@@H]1CC[C@]2(C(=O)O)CC[C@]3(C)C(=CCC4[C@@]5(C)C[C@@H](O)[C@H](O)[C@@](C)(CO)C5CC[C@]43C)C2[C@H]1C (some centres undefined) | -35% | x | 18µM* | x | x
O=c1c(-c2n[nH]c(=S)o2)cccn1Cc1ccccc1 | -13% | -2% | 8% | 3 | -5%
CCOC(=O)C1CCCN(S(=O)(=O)c2ccc(N3CCCCS3(=O)=O)cc2)C1 (centres undefined) | x | x | x | x | 1%
Fc1cc(F)cc(NC(=S)Nc2ccccc2N2CCOCC2)c1 | 13µM* | -12% | 4%[10 µM] | 8 | 2%
O=C(Nc1ccccc1N1CCCCC1)c1cccs1 | -31% | 10% | -2% | 0 | -1%
CC(=O)N1N=C(c2ccco2)CC1c1ccco1 (centres undefined) | u | -17% | 1% | 9 | 1%
CC1=C(C(=O)Nc2ccccc2)C(C(C)C)n2nc(SCc3ccccc3C)nc2N1 (centres undefined) | x | x | x | x | 3%
Cc1nc(C)c(Oc2cccc(C(F)(F)F)c2)c(=O)[nH]1 | -15% | 1% | 1% | -1 | 2%
CC(C)CC(=O)NC(=S)Nc1ccc(N2CCN(C(=O)c3cccs3)CC2)cc1 | 7.1µM* | -5% | 6.3µM* | 1 | -6%
CC(C)(C)c1ccc(/C=N/Nc2ccc(C(=O)O)cc2)cc1 | 0.02µM* | -8% | 18µM* | 1 | -3%
CCN(CC(=O)NCCc1ccc(S(N)(=O)=O)cc1)Cc1nc2cc(OC)c(OC)cc2c(=O)[nH]1 | -26% | 13% | 0% | -4 | 0%
O=C(/C=C/c1ccccc1)c1ccc(O)cc1O | 2.8µM* | x | u | x | x
CSc1ccccc1NC(=O)CN(C)CC(=O)Nc1ccccc1C(F)(F)F | 8.9µM* | 0% | 3%[10 µM] | 11 | -3%
CC(C)(C)c1ccc(C(=O)NC(=S)Nc2ccc(N3CCOCC3)cc2)cc1 | 4.5µM* | 25% | 7.1µM* | 6 | 10%
Cc1nn(-c2nc3ccccc3[nH]2)c(=O)c2ccccc12 | 0.18µM* | -21% | 0.32µM* | -97* | -6%
COc1ccc(CNC(=O)CCCCCNc2nc(=S)[nH]c3ccccc23)cc1 | u | -14% | -3% | -9 | 2%
SMILES | RORgamma inh | a7 integrin act | VP16 counter | Giardia kill | ERG Ets-DNA blk
S=C(NCCc1ccccc1)N/N=C/c1cccs1 | x | 7% | x | u | 9%
CCCCC(=O)NC(=S)NNC(=O)CCc1ccccc1 | 11µM* | -2% | -7% | -4 | -5%
COc1ccc(C(=O)NC(=S)N2CCN(c3ccccc3OC)CC2)cc1 | 2µM* | 9% | u | -7 | 1%
O=C(Nc1ccccn1)Nc1cccs1 | 22% | 6% | 10µM* | 7 | x
O/N=C/c1ccc2ccccc2n1 | -30% | -1% | -5% | -9 | 4%
CNC(=S)N/N=C/c1c(C)cccc1Cl | 2.2µM* | -6% | 4µM* | 0 | 0%
O=c1[nH]c2ccc(Cl)cc2c(-c2ccccc2)c1[N+](=O)[O-] | 1.3µM* | 12% | -9% | 8 | 8%
O=C(CCC(=O)N/N=C/c1ccccc1O)NCc1ccccc1 | 20µM* | -11% | -24% | 23 | 0%
COc1cccc(NC(=S)N/N=C2\CC3CCC2(C)C3(C)C)c1 (centres undefined) | 0.56µM* | 20% | 5µM* | 3 | 3%
CSc1cccc(NS(=O)(=O)c2ccc3c(c2)CCN3C(C)=O)c1 | u | -9% | 4.5µM* | 18 | 20%
CC1CN(CN2C(=O)c3ccccc3C2=O)CC(C)O1 (centres undefined) | 37% | 21% | 13µM* | -12 | 2%
O=C(Nc1ccccc1Cl)c1cc2c(-c3ccccc3)nn(-c3ccccc3)c2s1 | x | x | x | x | -3%
Cc1noc(C)c1-c1nccc(Nc2ccc(F)cc2)n1 | u | x | 5% | x | x
Cc1ccc(C(=O)CSC2=C(C#N)C(c3ccco3)C3=C(CC(C)(C)CC3=O)N2)cc1 (centres undefined) | 0% | 17% | -5% | -13 | 7%
C=CCN=c1scc(-c2ccc3c(c2)NC(=O)CO3)n1/N=C(\C)c1ccccn1 | 11µM* | -67% | u | -12 | 3%
Cc1cccc(Cl)c1NC(=S)NN | 5µM* | 15% | u | 24 | -14%
O=[N+]([O-])c1ccc(N2CCN(CC3CCCCC3)CC2)cc1 | -1% | -20% | 2% | -15 | -12%
Cn1c(=O)c2c(nc(N/N=C/c3ccc(OC(=O)c4ccco4)cc3)n2Cc2ccccc2Cl)n(C)c1=O | 10% | -9% | -1% | 3 | 8%
CC(=O)C1=C(c2cccc([N+](=O)[O-])c2)N(C(C)=O)n2c(C)nnc2S1 | 5µM* | -9% | u | -7 | 11%
Cc1cc(C)cc(-n2c3nc4ccccc4nc3c3c(=O)n(Cc4ccco4)cnc32)c1 | 11µM* | 16% | 11µM* | -10 | -2%
CCCCn1c(=O)n(CC2CCC(C(=O)NCCCOC)CC2)c(=O)c2sccc21 (centres undefined) | x | x | x | x | -2%
O=C(Oc1cccc2cccnc12)c1ccc2c(c1)OCCO2 | 1.6µM* | -12% | 2µM* | u | -1%
O=C(CNC(=O)c1ccccc1Cl)N/N=C/c1ccc([N+](=O)[O-])s1 | 18µM* | -6% | u | u | 5%
CCN(C(=O)Cn1ncc2c1-c1cc(C)ccc1OC2)c1cc(Cl)ccc1OC | x | x | x | x | 3%
